# Publication PMC11006913
# Substitutions are numbered along the chain they refer to.
# What was measured:
# Experiment in all cases: PBM; 200 nM protein, PBS
# Settings in all cases: dsDNA, one strand shown
# [1] = biological target: CRX (Homo sapiens, UniProt O43186 26-111)
# [2] = biological target: CRX (Homo sapiens, UniProt O43186 26-111, E42D)
# [3] = biological target: T1, PAX4 (Homo sapiens, UniProt O43316 9-242, R200K)
# T1 sequence: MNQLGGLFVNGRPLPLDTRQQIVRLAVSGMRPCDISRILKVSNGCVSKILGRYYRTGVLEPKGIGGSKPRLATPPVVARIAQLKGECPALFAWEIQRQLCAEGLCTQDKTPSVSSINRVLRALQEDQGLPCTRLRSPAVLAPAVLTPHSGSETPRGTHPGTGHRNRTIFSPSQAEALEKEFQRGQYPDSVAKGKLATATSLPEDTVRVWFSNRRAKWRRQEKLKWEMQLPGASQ
# [4] = biological target: PITX2 (Homo sapiens, UniProt Q99697 72-157)
# [5] = biological target: T2, PAX4 (Homo sapiens, UniProt O43316 9-242, F177Y)
# T2 sequence: T1 sequence with F169Y, K192R
# [6] = biological target: CRX (Homo sapiens, UniProt O43186 26-111, R41L)
# Chain of CRX (Homo sapiens, UniProt O43186 26-111, R41L) (O43186 26-111 R41L): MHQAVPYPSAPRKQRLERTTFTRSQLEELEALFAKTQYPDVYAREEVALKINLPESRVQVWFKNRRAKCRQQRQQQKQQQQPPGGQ
# [7] = biological target: HOXC10 (Homo sapiens, UniProt Q9NYD6 254-340)
# Chain of HOXC10 (Homo sapiens, UniProt Q9NYD6 254-340) (Q9NYD6 254-340): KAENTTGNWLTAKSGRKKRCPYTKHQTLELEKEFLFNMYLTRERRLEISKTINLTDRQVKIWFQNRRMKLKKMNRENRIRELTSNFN
# [8] = biological target: ALX3 (Homo sapiens, UniProt O95076 139-225, N203Q)
# Chain of ALX3 (O95076 139-225 N203Q): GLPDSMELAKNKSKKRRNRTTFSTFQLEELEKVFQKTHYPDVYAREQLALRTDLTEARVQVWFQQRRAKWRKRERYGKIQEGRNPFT
# [9] = biological target: HOXC10 (Homo sapiens, UniProt Q9NYD6 254-340, K271E)
# Chain of HOXC10 (Homo sapiens, UniProt Q9NYD6 254-340, K271E) (Q9NYD6 254-340 K271E): as the sequence (Q9NYD6 254-340) above, with K18E counted along it
# [10] = biological target: T3, PAX4 (Homo sapiens, UniProt O43316 9-242)
# T3 sequence: T1 sequence with K192R
# [11] = biological target: T4, PAX4 (Homo sapiens, UniProt O43316 9-242, R200Q)
# T4 sequence: T1 sequence with K192Q
# [12] = biological target: T5, PAX4 (Homo sapiens, UniProt O43316 9-242, F177V)
# T5 sequence: T1 sequence with F169V, K192R
# [13] = biological target: T6, PAX4 (Homo sapiens, UniProt O43316 9-242, R227W)
# T6 sequence: T1 sequence with K192R, R219W
# Chain of CRX (Homo sapiens, UniProt O43186 26-111, E42D) (O43186 26-111 E42D): as the sequence (O43186 26-111 R41L) above, with L16R, E17D counted along it
# Chain of CRX (Homo sapiens, UniProt O43186 26-111) (O43186 26-111): as the sequence (O43186 26-111 R41L) above, with L16R counted along it
sequence,measurement,setting,value
CTTACGAC,binding signal,[1],"10.1 upbm affinity estimate (log intensity, higher = more binding, comparable within an allelic series)"
same,binding signal,[2],"10 upbm affinity estimate (log intensity, higher = more binding, comparable within an allelic series)"
AGCTCAGC,binding signal,[1],"9.88 upbm affinity estimate (log intensity, higher = more binding, comparable within an allelic series)"
same,binding signal,[2],"9.76 upbm affinity estimate (log intensity, higher = more binding, comparable within an allelic series)"
ATTAATCC,binding signal,[1],"13.5 upbm affinity estimate (log intensity, higher = more binding, comparable within an allelic series)"
same,binding signal,[3],"11.6 upbm affinity estimate (log intensity, higher = more binding, comparable within an allelic series)"
same,binding signal,[2],"13.6 upbm affinity estimate (log intensity, higher = more binding, comparable within an allelic series)"
same,binding signal,[4],"13.4 upbm affinity estimate (log intensity, higher = more binding, comparable within an allelic series)"
same,binding signal,[5],"10.9 upbm affinity estimate (log intensity, higher = more binding, comparable within an allelic series)"
same,binding signal,[6],"13.5 upbm affinity estimate (log intensity, higher = more binding, comparable within an allelic series)"
ACTTTATC,binding signal,[1],"10.6 upbm affinity estimate (log intensity, higher = more binding, comparable within an allelic series)"
same,binding signal,[2],"10.4 upbm affinity estimate (log intensity, higher = more binding, comparable within an allelic series)"
ATCAGTTA,binding signal,[1],"9.84 upbm affinity estimate (log intensity, higher = more binding, comparable within an allelic series)"
same,binding signal,[2],"9.71 upbm affinity estimate (log intensity, higher = more binding, comparable within an allelic series)"
CCTAATAG,binding signal,[1],"9.68 upbm affinity estimate (log intensity, higher = more binding, comparable within an allelic series)"
same,binding signal,[2],"9.47 upbm affinity estimate (log intensity, higher = more binding, comparable within an allelic series)"
TGTGTTAA,binding signal,[1],"10.4 upbm affinity estimate (log intensity, higher = more binding, comparable within an allelic series)"
same,binding signal,[2],"10.2 upbm affinity estimate (log intensity, higher = more binding, comparable within an allelic series)"
CCTTATTA,binding signal,[1],"11 upbm affinity estimate (log intensity, higher = more binding, comparable within an allelic series)"
same,binding signal,[7],"11.3 upbm affinity estimate (log intensity, higher = more binding, comparable within an allelic series)"
same,binding signal,[2],"10.9 upbm affinity estimate (log intensity, higher = more binding, comparable within an allelic series)"
same,binding signal,[8],"8.6 upbm affinity estimate (log intensity, higher = more binding, comparable within an allelic series)"
same,binding signal,[9],"11.2 upbm affinity estimate (log intensity, higher = more binding, comparable within an allelic series)"
same,binding signal,[6],"10.4 upbm affinity estimate (log intensity, higher = more binding, comparable within an allelic series)"
ACTATCCG,binding signal,[1],"9.31 upbm affinity estimate (log intensity, higher = more binding, comparable within an allelic series)"
same,binding signal,[2],"9.26 upbm affinity estimate (log intensity, higher = more binding, comparable within an allelic series)"
CCACGCCA,binding signal,[1],"8.11 upbm affinity estimate (log intensity, higher = more binding, comparable within an allelic series)"
same,binding signal,[3],"9.43 upbm affinity estimate (log intensity, higher = more binding, comparable within an allelic series)"
same,binding signal,[10],"9.33 upbm affinity estimate (log intensity, higher = more binding, comparable within an allelic series)"
same,binding signal,[2],"8.32 upbm affinity estimate (log intensity, higher = more binding, comparable within an allelic series)"
same,binding signal,[11],"9.45 upbm affinity estimate (log intensity, higher = more binding, comparable within an allelic series)"
same,binding signal,[12],"9.5 upbm affinity estimate (log intensity, higher = more binding, comparable within an allelic series)"
same,binding signal,[5],"9.5 upbm affinity estimate (log intensity, higher = more binding, comparable within an allelic series)"
same,binding signal,[13],"9.53 upbm affinity estimate (log intensity, higher = more binding, comparable within an allelic series)"
same,binding signal,[6],"8.24 upbm affinity estimate (log intensity, higher = more binding, comparable within an allelic series)"
